Our source for the GI50 values is ChEMBL document CHEMBL1201862, “PubChem BioAssay data set” (2004).

The campaign covered roughly 54,000 sequences. About 4,800 (8.9%) were called active. Rule as the data show it: active = GI50 up to about 1.1 µM and inactive = higher. A selection follows. Results with a measured potency or affinity are listed apart.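 Cultured in 96-well plates, cells were exposed to test compound for 48 hours across five concentrations. GI50 marks 50% less growth.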

The subject of this test is RPMI-8226. As to the kind of experiment: NCI tumour cell line growth inhibition, 48 h.
Take “[Bis(aminomethyl)diethylsilane]tetrachloroplatinum(IV), CHEMBL2146203”: the GI50 came out at 1620 nM.

As to “[Bis(aminomethyl)pentamethylenesilane]tetrachloropaltinum(IV), CHEMBL2146204”, the GI50 amounted to 4530 nM.

In the case of “[Bis(aminomethyl)tetramethylenesilane]dichloropaltinum(II), CHEMBL2146205”, the GI50 was found to be 9860 nM.

Take “[Bis(aminomethyl)dimethylsilane]tetrachloroplatinum(IV), CHEMBL2146190”: the GI50 turned out to be 2110 nM.

“mu-(1,7-nanodiamine-N,N')bis-(cis-aminedichloroplatimum (II)), CHEMBL2146215”: the GI50 was 26200 nM.

“[Bis(aminomethyl)ethylmethylsilane]tetrachloroplatinum(IV), CHEMBL2146192” gave a GI50 of 1320 nM.

The substance “[Bis(aminomethyl)tetramethylenesilane]tetrachloropaltinum(IV), CHEMBL2146189” returned a GI50 of 1100 nM.

“cis-Bis[[(trimethylsilyl)methyl]amino]tetrachloroplatinum(IV), CHEMBL2146191” displayed a GI50 of 1940 nM.

As for “[Bis(aminomethyl)pentamethylenesilane]dichloropaltinum(II), CHEMBL2146202”, the GI50 worked out at 1920 nM.

On to CISPLATIN, CHEMBL11359, for which the GI50 amounted to 4290 nM.

For the substance “[Bis(aminomethyl)dimethylsilane]dichloroplatinum (II), CHEMBL2146201”, the GI50 turned out to be 12200 nM.
